Measurements as given in PubChem BioAssay.
Calls of active or inactive are those of the source.

Tests used:
[1] = compounds binding Alexa647 anti-His antibody – biochemical, small-molecule microarray, 635 nm fluorescence, artefact control for SMM control protein annotation, primary screen (AID 1128); settings: higher = more signal;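 also: score merges feature fluorescence with signal-to-noise for each printed compound spot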
[2] = system: Human papillomavirus type 1a E7 protein (residues 1-88); test: HPV1a E7 small-molecule binders, primary screen, biochemical, small-molecule microarray, residues 1-88, 635 nm (AID 1129); settings: small-molecule microarray binding, fluorescence 635 nm; higher = more signal
[3] = biological target: Focal adhesion kinase 1 (Homo sapiens) (UniProt Q05397); test: PTK2 protein binding on printed compound slides – biochemical, small-molecule microarray, 635/667 nm fluorescence, BSA, DTT, primary screen (AID 1130); settings: 635 nm fluorescence, higher = more signal;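 also: composite of spot emission at 667 nm and signal to noise over triplicate slides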
[4] = system: Fibrinogen (Alexa647-labelled); test: Alexa647-fibrinogen binding to printed small molecules – biochemical, small-molecule microarray, 635/667 nm fluorescence, artefact control for SMM control-protein annotation, profiling panel (AID 1131); settings: fibrinogen-A647 binding fluorescence, higher = more signal;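 also: z-score merges 667 nm fluorescence with per-spot signal-to-noise over triplicate slides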
[5] = biological target: Follistatin (Homo sapiens) (UniProt P19883); test: FST protein binding to printed compounds – biochemical, small-molecule microarray, 635/667 nm fluorescence, primary screen (AID 1132); settings: 635 nm fluorescence, higher = more signal
[6] = biological target: Fibroblast growth factor 2 (Homo sapiens) (UniProt P09038); test: basic fibroblast growth factor binding to printed compounds – biochemical, small-molecule microarray, 635/667 nm fluorescence, primary screen (AID 1133); settings: FGF2, fluorescence 635/667, higher = more signal
[7] = JC-1 mitochondrial potential readout, lung cancer cells – cell-based, A549, JC-1 fluorescence, basal, 24 h, 100 nL, profiling panel (AID 1138); settings: higher = more signal;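 also: A549 lung adenocarcinoma cells under basal conditions with no added stimulus; test concentration not given here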
Lefty1 = Lefty1 protein binding to printed compounds – biochemical, small-molecule microarray, 635/667 nm fluorescence, primary screen (AID 1139); settings: fluorescence 635/667, higher = more signal
[8] = system: wheat germ agglutinin (Triticum aestivum), Alexa647-labelled; test: Alexa647-WGA lectin binding to printed small molecules – biochemical, small-molecule microarray, 635/667 nm fluorescence, artefact control for SMM control-protein annotation, profiling panel (AID 1140); settings: WGA-A647 binding, 635 nm fluorescence, higher = more signal;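 also: score merges 667 nm feature emission with signal to noise over triplicate slides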
[9] = biological target: Luciferin 4-monooxygenase (Photinus pyralis) (UniProt P08659); test: inhibition of purified Photinus pyralis luciferase – biochemical, luminescence, purified enzyme, 2006 set, primary screen (AID 1141); settings: purified firefly luciferase, SteadyGlo luminescence, 30 min; higher = more signal, called active from +8 up or from −8 down;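 also: cell-free assay with purified firefly luciferase at 100 ng per well in PBS; test concentration not given here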
Chain of Luciferin 4-monooxygenase (Photinus pyralis) (P08659 whole entry, looked up): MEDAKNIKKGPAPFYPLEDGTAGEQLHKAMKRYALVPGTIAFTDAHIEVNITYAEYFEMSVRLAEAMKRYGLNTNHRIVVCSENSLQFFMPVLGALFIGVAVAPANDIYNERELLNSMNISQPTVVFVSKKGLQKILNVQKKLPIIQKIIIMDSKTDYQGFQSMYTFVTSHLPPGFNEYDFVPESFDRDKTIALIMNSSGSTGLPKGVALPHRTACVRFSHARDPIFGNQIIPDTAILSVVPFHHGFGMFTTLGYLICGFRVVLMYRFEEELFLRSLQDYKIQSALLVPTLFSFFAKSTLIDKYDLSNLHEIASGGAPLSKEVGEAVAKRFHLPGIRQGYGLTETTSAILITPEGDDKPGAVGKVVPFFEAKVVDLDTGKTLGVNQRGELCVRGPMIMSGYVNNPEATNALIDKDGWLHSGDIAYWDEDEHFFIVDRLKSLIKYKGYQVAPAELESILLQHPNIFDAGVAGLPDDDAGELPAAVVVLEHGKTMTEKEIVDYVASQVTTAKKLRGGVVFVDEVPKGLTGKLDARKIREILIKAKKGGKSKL

Chain of Focal adhesion kinase 1 (Homo sapiens) (Q05397 whole entry, looked up): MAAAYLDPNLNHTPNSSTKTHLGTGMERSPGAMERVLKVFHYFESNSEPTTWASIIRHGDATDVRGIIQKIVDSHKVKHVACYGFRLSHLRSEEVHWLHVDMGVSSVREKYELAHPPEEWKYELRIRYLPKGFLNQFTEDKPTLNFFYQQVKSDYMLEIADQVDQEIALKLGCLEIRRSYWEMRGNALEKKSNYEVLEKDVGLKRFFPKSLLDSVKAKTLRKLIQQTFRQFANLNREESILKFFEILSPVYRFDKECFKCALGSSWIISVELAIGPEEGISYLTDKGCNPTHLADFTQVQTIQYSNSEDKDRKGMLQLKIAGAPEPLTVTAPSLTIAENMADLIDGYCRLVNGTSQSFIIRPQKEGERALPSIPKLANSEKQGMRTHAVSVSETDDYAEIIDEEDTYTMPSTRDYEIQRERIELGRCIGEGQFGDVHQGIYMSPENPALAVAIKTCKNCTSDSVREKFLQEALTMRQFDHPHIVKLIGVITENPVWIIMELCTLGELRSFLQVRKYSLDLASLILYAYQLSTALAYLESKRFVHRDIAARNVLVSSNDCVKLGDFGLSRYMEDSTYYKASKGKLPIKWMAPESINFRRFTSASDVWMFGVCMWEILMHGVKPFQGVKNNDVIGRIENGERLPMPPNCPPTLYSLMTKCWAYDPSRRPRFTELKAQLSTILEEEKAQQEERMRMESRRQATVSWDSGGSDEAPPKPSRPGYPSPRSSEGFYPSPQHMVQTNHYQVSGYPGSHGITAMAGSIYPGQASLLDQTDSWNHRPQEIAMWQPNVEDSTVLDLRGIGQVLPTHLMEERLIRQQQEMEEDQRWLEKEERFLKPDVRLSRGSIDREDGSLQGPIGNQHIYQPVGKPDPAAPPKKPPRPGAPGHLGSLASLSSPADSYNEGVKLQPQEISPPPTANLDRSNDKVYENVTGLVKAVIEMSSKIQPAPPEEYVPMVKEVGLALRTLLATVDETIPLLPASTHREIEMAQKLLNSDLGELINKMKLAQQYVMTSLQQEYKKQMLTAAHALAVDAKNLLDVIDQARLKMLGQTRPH
Chain of Follistatin (Homo sapiens) (P19883 whole entry, looked up): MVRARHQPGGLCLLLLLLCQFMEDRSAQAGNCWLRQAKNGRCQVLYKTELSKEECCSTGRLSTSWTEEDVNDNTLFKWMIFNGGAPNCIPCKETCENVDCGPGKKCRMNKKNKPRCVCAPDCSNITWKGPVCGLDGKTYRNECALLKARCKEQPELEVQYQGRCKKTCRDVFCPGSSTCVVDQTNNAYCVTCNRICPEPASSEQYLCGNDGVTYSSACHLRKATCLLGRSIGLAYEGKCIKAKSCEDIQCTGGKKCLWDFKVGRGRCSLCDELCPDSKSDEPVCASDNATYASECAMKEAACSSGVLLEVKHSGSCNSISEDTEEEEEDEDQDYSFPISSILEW
Chain of Fibroblast growth factor 2 (Homo sapiens) (P09038 whole entry, looked up): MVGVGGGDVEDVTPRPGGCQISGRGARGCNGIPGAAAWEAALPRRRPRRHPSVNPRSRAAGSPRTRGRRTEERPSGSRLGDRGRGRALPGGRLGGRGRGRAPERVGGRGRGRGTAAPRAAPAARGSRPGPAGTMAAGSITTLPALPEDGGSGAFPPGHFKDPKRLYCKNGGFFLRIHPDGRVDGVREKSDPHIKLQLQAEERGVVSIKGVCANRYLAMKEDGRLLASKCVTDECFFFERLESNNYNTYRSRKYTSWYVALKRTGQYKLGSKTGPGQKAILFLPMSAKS

Compound | composite z-score [1] | composite z-score [2] | composite z-score [3] | composite z-score [4] | composite z-score [5] | composite z-score [6] | z-score [7] | composite z-score (Lefty1) | composite z-score [8] | z-score [9]
COc1cccc(C)c1NC(=O)O[C@H]1[C@H](OC(=O)Nc2ccccc2-c2ccccc2)[C@@H](OC(=O)Nc2ccccc2-c2ccccc2)[C@@H](OC)O[C@@H]1CO | 1 | 1.25 | 1.29 | 1.02 | 1.27 | 0.317 | -0.158 | 0.719 | 0.55 | -0.742 (inactive)
O=C/C=C/c1ccc(-c2ccccc2)cc1 | -0.221 | -0.142 | -0.164 | -0.964 | 0.276 | -0.377 | 0.294 | -0.155 | -0.484 | 0.0686 (inactive)
COc1ccc(C(O)C2C=CC3C(=O)N(c4ccccc4)C(=O)C3N2Nc2ccccc2F)c2ccccc12 (stereo not given) | 1.95 | 1.23 | 1.03 | 0.995 | 1.33 | 0.716 | -0.646 | -0.111 | 1.29 | -1.77 (inactive)
O=C1O[C@H](c2ccccc2)[C@H](c2ccccc2)N2[C@H]1[C@@H](C(=O)Nc1nc3ccccc3s1)[C@]1(C(=O)Nc3ccccc31)[C@H]2c1ccccc1OCCO | 1.71 | 0.813 | 0.832 | 0.966 | 0.453 | 0.64 | -1.84 | 0.0835 | 1.02 | 0.389 (inactive)
COC(=O)[C@@]1(Cc2ccc(F)cc2)[C@H]2c3cc(C(=O)N(C)C)n(Cc4ccc(C(F)(F)F)nc4)c3C[C@H]2CN1C(=O)c1ccccc1 | 1.33 | 1.27 | 1.61 | 1.02 | 1.05 | -0.234 | 0.453 | 0.853 | 0.895 | 1.57 (inactive)
CC1CC/C=C\[C@H]2OC34C=CCN(C(C)C)C(=O)[C@H]3N(C(C)CO)C(=O)[C@@H]4C2C(=O)O1 (stereo not given in full) | -0.112 | -0.504 | -0.205 | -1.22 | 0.305 | -0.455 | 0.501 | 0.572 | 0.748 | -0.316 (inactive)
COC(=O)C(CC#Cc1ccc2c(c1)[C@]1(C(=O)N2)[C@H](c2ccc(OCCO)cc2)N2[C@H](c3ccccc3)[C@H](c3ccccc3)OC(=O)[C@H]2[C@@H]1C(N)=O)C(=O)OC | 2.32 | 1.21 | 0.307 | 0.858 | 0.0592 | -0.379 | -0.616 | -0.269 | 0.397 | -1.38 (inactive)
Cc1ccc(S(=O)(=O)N2[C@@H](c3ccccc3)C(C(=O)O)=C[C@H]2C(C)(C)C)cc1 | 1.43 | 1.18 | 1.31 | 0.651 | 0.804 | -0.0977 | -1.04 | 0.576 | 1.31 | 1.19 (inactive)
CC(C)(C)OC(=O)CC[C@@]1(C(=O)N2CCOCC2)N=C(c2ccc(OCCCO)cc2)O[C@@H]1c1ccccc1CN=[N+]=[N-] | 3.27 | 1.26 | 0.855 | 0.949 | 1.4 | 1.76 | 0.193 | -0.271 | 0.898 | -1.2 (inactive)
C=C(CC1([C@@H](NP(=O)(c2ccccc2)c2ccccc2)[C@H]2C[C@@H]2CCCC)CC1)c1cccc(OC)c1 | 1.18 | 0.811 | 0.751 | 0.269 | 0.43 | -0.7 | 0.959 | -0.739 | 0.344 | 2.59 (inactive)
C=CC[C@]1(C(=O)NCCN2CCOCC2)N=C(c2ccc(OCCCO)cc2)O[C@H]1c1ccccc1 | 0.566 | 0.845 | 0.0827 | -0.212 | 1.44 | 1.8 | 0.654 | 0.918 | 0.496 | 0.601 (inactive)
CCCN1C(=O)[C@@]2(c3ccc([N+](=O)[O-])cc3)CC(=O)N(C3CCCCC3)[C@@H]2c2ccc(CO)cc21 | 0.993 | -0.281 | 0.584 | -0.138 | 1.2 | 1.08 | -0.755 | 0.466 | 0.198 | 0.289 (inactive)
C[C@H]1C2[C@H](Cc3ccccc3)NC(=O)[C@]23C(=O)N[C@@H](Cc2ccccc2)C(=O)N2CCC[C@H]2C(=O)NC/C=C/CC/C=C/C3[C@@H]2O[C@]12C (stereo not given in full) | 0.196 | 0.965 | -0.153 | 0.596 | 0.925 | 0.359 | 0.974 | 0.754 | 0.0255 | 0.527 (inactive)
CCCC[C@@H](O)C1=C(C)Cn2c(=O)n(-c3ccccc3)c(=O)n2[C@H]1CO | -0.237 | -0.432 | -0.137 | -0.926 | -0.355 | 0.0632 | 2.01 | 0.0378 | 0.502 | -1.32 (inactive)
C=CCC(OC(C)=O)[C@@H]1[C@@H](N(Cc2ccc(-c3ccccc3)cc2)C(=O)Cc2ccc(OC)cc2)c2cc(OCCCO)ccc2N1C(=O)c1ccc2ccccc2c1 (stereo not given in full) | -0.365 | -0.168 | -0.0078 | 0.186 | 0.458 | 0.338 | 0.865 | 0.146 | 0.266 | 0.161 (inactive)
